ChEMBL document CHEMBL1961873, “Compounds: GSK PKIS; Assays: Nanosyn kinase panel” (2012)

Key:
[1] = target: Rho-associated protein kinase 1 (Homo sapiens) (UniProt Q13464); conditions: at 1 µM;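 further: reported values are mean percent inhibition of ROCK1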
[2] = target: Rho-associated protein kinase 2 (Homo sapiens) (UniProt O75116); conditions: at 0.1 µM
[3] = target: Rho-associated protein kinase 2 (Homo sapiens) (UniProt O75116); conditions: at 1 µM
[4] = target: Ribosomal protein S6 kinase alpha-1 (Homo sapiens) (UniProt Q15418); conditions: at 0.1 µM
[5] = target: Ribosomal protein S6 kinase alpha-1 (Homo sapiens) (UniProt Q15418); conditions: at 1 µM
[6] = target: Ribosomal protein S6 kinase alpha-3 (Homo sapiens) (UniProt P51812); conditions: at 0.1 µM
Sequence of Ribosomal protein S6 kinase alpha-3 (Homo sapiens) (P51812 whole entry): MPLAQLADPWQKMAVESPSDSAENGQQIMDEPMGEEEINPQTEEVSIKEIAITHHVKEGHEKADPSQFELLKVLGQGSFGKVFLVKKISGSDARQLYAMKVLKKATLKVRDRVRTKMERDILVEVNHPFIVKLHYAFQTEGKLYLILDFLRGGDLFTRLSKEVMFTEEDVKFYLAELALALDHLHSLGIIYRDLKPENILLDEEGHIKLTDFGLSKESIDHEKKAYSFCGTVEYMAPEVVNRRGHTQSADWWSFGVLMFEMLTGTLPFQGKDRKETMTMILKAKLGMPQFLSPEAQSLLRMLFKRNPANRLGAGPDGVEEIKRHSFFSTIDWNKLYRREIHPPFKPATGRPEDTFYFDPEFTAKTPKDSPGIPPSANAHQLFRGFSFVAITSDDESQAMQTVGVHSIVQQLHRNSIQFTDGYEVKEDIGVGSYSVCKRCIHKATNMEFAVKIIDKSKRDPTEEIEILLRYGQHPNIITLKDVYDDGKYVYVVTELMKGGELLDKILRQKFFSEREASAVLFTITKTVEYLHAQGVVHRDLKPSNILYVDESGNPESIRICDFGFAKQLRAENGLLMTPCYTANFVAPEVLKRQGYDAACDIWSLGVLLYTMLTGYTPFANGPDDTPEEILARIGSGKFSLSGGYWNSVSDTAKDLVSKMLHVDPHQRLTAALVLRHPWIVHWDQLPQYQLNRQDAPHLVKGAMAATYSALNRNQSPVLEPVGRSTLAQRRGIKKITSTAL

[7] = target: Ribosomal protein S6 kinase alpha-3 (Homo sapiens) (UniProt P51812); conditions: at 1 µM
[8] = target: Ribosomal protein S6 kinase alpha-2 (Homo sapiens) (UniProt Q15349); conditions: at 0.1 µM
Sequence of Ribosomal protein S6 kinase alpha-2 (Homo sapiens) (Q15349 whole entry): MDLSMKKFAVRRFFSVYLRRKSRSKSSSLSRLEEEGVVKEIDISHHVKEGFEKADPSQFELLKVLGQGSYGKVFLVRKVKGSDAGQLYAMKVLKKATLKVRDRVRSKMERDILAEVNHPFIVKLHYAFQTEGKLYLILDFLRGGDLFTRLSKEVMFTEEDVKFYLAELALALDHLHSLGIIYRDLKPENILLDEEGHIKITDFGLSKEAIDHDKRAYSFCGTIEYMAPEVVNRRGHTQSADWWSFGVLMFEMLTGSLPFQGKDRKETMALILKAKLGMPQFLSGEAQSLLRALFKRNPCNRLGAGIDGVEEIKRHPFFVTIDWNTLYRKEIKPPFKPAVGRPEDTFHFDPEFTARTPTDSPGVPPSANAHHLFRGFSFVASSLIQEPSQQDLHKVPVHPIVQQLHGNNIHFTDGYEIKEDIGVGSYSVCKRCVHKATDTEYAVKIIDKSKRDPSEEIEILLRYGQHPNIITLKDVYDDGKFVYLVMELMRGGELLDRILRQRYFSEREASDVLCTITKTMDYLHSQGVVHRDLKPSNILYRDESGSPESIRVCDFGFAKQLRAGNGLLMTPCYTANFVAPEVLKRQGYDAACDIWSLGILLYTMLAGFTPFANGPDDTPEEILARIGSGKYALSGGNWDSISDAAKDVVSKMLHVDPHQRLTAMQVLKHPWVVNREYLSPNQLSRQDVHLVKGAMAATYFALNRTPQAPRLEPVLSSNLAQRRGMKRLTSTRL

[9] = target: Ribosomal protein S6 kinase alpha-2 (Homo sapiens) (UniProt Q15349); conditions: at 1 µM
[10] = target: Ribosomal protein S6 kinase alpha-6 (Homo sapiens) (UniProt Q9UK32); conditions: at 0.1 µM
Sequence of Ribosomal protein S6 kinase alpha-6 (Homo sapiens) (Q9UK32 whole entry): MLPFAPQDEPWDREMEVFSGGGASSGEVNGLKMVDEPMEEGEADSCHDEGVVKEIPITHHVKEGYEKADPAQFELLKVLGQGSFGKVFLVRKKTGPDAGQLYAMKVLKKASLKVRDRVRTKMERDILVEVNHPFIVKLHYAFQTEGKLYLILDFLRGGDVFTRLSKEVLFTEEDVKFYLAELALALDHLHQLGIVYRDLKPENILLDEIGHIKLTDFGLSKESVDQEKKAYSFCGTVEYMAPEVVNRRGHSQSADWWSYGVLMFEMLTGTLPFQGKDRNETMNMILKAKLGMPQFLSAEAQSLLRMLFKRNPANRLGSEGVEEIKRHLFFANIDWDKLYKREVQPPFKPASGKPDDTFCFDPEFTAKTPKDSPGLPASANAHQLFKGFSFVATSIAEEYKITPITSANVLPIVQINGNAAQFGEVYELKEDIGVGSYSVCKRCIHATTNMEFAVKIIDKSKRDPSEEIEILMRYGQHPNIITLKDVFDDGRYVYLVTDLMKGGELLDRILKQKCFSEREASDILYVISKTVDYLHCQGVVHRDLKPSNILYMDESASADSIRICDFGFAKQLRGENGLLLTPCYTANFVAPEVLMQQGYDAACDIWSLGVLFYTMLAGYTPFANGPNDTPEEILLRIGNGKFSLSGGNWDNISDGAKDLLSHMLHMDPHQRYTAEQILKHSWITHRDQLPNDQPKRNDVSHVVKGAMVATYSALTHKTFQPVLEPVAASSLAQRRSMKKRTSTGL

[11] = target: Ribosomal protein S6 kinase alpha-6 (Homo sapiens) (UniProt Q9UK32); conditions: at 1 µM
[12] = target: T1, Serine/threonine-protein kinase Sgk1 (Homo sapiens) (UniProt O00141); conditions: at 0.1 µM
T1 sequence (whole entry): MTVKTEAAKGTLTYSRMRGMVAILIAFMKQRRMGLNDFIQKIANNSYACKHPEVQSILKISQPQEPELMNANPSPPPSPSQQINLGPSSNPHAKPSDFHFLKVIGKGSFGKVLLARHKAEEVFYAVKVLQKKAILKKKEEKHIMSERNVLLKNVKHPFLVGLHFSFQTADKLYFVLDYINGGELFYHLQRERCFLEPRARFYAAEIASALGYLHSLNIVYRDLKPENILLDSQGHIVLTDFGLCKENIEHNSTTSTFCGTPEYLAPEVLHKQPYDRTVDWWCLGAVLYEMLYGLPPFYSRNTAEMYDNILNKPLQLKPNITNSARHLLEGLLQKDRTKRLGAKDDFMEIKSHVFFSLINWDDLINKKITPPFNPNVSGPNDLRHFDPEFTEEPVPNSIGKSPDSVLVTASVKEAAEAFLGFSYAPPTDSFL

[13] = target: T1, Serine/threonine-protein kinase Sgk1 (Homo sapiens); conditions: at 1 µM
[14] = target: T2, Serine/threonine-protein kinase Sgk2 (Homo sapiens) (UniProt Q9HBY8); conditions: at 0.1 µM
T2 sequence (whole entry): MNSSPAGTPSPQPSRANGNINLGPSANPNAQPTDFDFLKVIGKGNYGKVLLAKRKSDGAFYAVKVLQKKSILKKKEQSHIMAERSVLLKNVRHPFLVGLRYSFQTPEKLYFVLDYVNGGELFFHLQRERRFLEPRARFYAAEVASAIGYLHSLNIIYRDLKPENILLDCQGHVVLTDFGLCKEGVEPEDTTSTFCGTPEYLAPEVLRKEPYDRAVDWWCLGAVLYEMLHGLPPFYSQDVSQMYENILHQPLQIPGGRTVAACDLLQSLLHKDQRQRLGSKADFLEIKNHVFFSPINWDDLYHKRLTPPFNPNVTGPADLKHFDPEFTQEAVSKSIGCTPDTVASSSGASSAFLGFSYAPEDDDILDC

[15] = target: T2, Serine/threonine-protein kinase Sgk2 (Homo sapiens); conditions: at 1 µM
[16] = target: T3, Serine/threonine-protein kinase Sgk3 (Homo sapiens) (UniProt Q96BR1); conditions: at 0.1 µM
T3 sequence (whole entry): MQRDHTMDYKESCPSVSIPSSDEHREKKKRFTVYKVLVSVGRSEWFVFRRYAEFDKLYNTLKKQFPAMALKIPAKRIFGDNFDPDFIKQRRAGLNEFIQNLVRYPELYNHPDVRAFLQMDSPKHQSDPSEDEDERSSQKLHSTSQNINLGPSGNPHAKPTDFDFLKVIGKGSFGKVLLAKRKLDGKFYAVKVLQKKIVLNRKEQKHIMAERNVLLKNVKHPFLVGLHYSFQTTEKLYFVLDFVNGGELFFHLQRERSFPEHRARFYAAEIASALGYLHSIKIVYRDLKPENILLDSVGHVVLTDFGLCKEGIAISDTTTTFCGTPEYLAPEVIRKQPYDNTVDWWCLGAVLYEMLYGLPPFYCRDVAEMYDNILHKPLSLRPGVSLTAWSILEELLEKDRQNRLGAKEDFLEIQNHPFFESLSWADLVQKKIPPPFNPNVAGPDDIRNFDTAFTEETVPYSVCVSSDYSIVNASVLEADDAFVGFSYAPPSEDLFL

[17] = target: T3, Serine/threonine-protein kinase Sgk3 (Homo sapiens); conditions: at 1 µM
[18] = target: 5'-AMP-activated protein kinase catalytic subunit alpha-1 (Homo sapiens) (UniProt Q13131); conditions: at 0.1 µM
[19] = target: 5'-AMP-activated protein kinase catalytic subunit alpha-1 (Homo sapiens) (UniProt Q13131); conditions: at 1 µM
[20] = target: 5'-AMP-activated protein kinase catalytic subunit alpha-2 (Homo sapiens) (UniProt P54646); conditions: at 0.1 µM;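 further: mean inhibition measured on the AMPK complex of alpha2, beta1 and gamma1 subunits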

Sequence of Rho-associated protein kinase 2 (Homo sapiens) (O75116 whole entry, looked up): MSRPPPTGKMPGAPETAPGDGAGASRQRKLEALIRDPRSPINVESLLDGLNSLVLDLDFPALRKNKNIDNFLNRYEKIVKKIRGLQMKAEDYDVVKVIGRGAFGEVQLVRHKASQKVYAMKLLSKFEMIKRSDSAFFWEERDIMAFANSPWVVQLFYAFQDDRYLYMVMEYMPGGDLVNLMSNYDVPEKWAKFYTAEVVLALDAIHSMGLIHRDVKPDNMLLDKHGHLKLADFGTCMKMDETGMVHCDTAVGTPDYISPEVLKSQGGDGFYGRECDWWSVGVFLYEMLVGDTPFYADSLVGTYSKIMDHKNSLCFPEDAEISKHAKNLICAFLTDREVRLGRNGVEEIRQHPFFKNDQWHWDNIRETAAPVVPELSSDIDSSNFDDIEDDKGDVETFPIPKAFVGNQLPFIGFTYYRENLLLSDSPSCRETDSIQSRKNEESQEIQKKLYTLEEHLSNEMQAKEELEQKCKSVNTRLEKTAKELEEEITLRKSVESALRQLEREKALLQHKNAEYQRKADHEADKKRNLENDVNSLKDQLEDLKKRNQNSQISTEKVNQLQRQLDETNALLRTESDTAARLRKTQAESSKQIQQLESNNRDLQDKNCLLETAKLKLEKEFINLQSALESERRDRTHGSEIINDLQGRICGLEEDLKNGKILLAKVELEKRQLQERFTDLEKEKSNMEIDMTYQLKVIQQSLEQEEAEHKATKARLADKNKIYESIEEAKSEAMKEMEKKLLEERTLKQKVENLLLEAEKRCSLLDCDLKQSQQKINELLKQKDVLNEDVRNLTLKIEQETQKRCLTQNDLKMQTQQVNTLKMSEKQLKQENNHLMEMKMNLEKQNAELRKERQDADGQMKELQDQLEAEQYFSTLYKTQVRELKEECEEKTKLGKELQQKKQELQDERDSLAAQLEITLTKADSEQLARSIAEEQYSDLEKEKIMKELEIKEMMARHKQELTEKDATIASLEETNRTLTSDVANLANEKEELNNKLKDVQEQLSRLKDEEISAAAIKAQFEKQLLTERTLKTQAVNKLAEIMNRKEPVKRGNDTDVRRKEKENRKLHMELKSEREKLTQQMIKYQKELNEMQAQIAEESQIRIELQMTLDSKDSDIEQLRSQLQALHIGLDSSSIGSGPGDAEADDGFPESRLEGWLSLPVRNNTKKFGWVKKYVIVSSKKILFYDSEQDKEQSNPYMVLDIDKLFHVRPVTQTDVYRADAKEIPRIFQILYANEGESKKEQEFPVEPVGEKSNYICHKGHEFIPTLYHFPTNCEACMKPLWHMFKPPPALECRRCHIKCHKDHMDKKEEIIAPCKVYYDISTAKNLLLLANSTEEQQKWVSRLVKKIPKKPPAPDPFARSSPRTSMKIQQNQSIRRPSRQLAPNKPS
Sequence of Rho-associated protein kinase 1 (Homo sapiens) (Q13464 2-1354 limits assumed): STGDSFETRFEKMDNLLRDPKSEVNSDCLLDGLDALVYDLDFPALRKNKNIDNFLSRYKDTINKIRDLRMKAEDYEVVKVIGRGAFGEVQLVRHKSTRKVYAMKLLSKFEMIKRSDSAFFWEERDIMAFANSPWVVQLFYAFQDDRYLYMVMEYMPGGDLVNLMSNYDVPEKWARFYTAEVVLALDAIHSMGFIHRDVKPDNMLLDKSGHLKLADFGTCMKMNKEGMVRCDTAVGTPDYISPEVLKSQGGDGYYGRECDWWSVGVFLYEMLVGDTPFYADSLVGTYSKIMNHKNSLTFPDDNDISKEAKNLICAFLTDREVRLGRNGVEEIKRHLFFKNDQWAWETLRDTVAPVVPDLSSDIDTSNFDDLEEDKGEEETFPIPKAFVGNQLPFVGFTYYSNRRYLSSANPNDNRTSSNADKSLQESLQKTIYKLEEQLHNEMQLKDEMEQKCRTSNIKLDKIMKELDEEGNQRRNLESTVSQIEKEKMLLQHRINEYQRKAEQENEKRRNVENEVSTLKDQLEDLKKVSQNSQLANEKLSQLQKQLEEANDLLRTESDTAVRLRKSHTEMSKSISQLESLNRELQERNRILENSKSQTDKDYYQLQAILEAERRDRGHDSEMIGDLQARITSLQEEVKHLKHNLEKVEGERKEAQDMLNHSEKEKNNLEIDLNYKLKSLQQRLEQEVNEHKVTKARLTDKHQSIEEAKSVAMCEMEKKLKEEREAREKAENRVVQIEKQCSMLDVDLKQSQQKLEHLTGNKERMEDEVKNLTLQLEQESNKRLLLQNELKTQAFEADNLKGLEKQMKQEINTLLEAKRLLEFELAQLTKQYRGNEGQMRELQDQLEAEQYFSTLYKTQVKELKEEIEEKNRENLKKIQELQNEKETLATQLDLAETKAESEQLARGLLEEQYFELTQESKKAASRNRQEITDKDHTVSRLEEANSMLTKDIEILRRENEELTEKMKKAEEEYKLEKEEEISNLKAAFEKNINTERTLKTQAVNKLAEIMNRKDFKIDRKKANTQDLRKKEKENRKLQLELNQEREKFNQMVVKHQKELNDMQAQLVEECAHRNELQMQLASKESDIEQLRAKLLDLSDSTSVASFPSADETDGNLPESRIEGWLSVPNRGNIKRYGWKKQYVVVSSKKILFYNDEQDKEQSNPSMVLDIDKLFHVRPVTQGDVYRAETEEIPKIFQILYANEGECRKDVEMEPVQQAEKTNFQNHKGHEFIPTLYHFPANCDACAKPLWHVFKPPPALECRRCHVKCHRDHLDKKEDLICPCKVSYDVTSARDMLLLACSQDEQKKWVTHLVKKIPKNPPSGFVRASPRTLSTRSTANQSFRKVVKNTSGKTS

| Structure (SMILES) | inhibition [1] [%] | inhibition [2] [%] | inhibition [3] [%] | inhibition [4] [%] | inhibition [5] [%] | inhibition [6] [%] | inhibition [7] [%] | inhibition [8] [%] | inhibition [9] [%] | inhibition [10] [%] | inhibition [11] [%] | inhibition [12] [%] | inhibition [13] [%] | inhibition [14] [%] | inhibition [15] [%] | inhibition [16] [%] | inhibition [17] [%] | inhibition [18] [%] | inhibition [19] [%] | inhibition [20] [%] |
| --- | --- | --- | --- | --- | --- | --- | --- | --- | --- | --- | --- | --- | --- | --- | --- | --- | --- | --- | --- | --- |
| Nc1nc(-c2ccc3c(c2)C(=Cc2cc(Br)c(O)c(Br)c2)C(=O)N3)cs1 | -0.02 | -0.52 | 2.2 | -0.32 | 4.1 | -0.26 | 1.6 | -0.77 | 1.44 | -0.07 | 2.87 | 0.99 | 0.56 | 0.38 | 2.1 | -0.67 | -0.04 | -0.3 | 6.79 | 3.28 |
| NCc1ccc(-c2nc(-c3ccc(Cl)c(O)c3)c(-c3ccncc3)[nH]2)cc1 | 2.17 | -0.88 | 0.95 | -0.63 | 1.3 | -1.01 | -1.09 | 0.29 | 1.53 | 0.47 | 0.03 | 0.62 | 0.21 | 0.15 |  | -0.56 | -0.81 | 0.17 | -1.38 | -2.35 |
| CCn1c(-c2nonc2N)nc2cnc(Oc3cccc(NC(=O)c4ccc(OCCN5CCOCC5)cc4)c3)cc21 |  | 90 | 90.5 | 26.1 | 70.6 | 12.2 | 54.6 | 15.6 | 61 | 2.18 | 13.8 | 7.56 | 34.7 | 15.7 | 58.5 | 36.3 | 74.3 | 2.28 | 2.06 | 2.76 |
| O=C(Nc1n[nH]c2nc(-c3ccco3)c(Br)cc12)C1CC1 | 0.97 | 0.99 | -0.88 | 1.12 | -0.1 | 0.52 | -0.3 | 1.97 | 2.85 | 0.15 | 2.56 | 3.35 | 3.09 | 0.84 | -4.73 | 2.77 | 3.45 | 3.65 | 3.4 | 1.15 |
| Cc1cccc(-c2n[nH]cc2-c2ccc3ncccc3n2)n1 | -0.22 | 0.72 | -0.18 | -0.36 | 0.1 | 1.16 | 1.24 | 0.29 | 1.84 | 0.98 | 1.71 | 0.86 | 1.34 | 0.23 | 0.54 | 0.78 | -0.02 | 1.82 | 0.12 | 0.85 |
| COc1cc2ncn(-c3cc(O[C@@H](C)c4ccccc4Cl)c(C(N)=O)s3)c2cc1OC | 3.27 | 3.27 | 5.4 | 1.94 | 4.51 | 1.79 | 5.13 | 3.03 | 6.66 | 1.81 | 6.8 | 3.98 | 4.72 | 4.32 | 3.95 | 4.22 | 7.31 | 3.57 | 10.6 | 1.04 |
| CS(=O)(=O)CCNCc1nc(-c2ccc3ncnc(Nc4ccc(F)c(Cl)c4)c3c2)cs1 | 2.92 | 2.45 | 5.8 | 1.4 | 3.63 | 1.07 | 2.43 | -0.57 | 0.84 | 0.69 | 1.36 | 0.28 | 4.55 | 2.82 | -2.15 | 3.08 | 2.67 | 2.39 | 1.3 | -4.68 |
| CCCN1CCC=C(c2ccc(Nc3nc(Nc4ccccc4C(N)=O)c4cc[nH]c4n3)c(C)c2)C1 | 8.96 | 2.53 | 12.8 | 19.8 | 54.6 | 9.39 | 39.4 | 3.72 | 19.2 | 11.7 | 38.9 | 1.16 | 5.7 | 1.55 | 1.12 | 2.67 | 2.94 | 4.78 | 29.5 | 8.68 |
| Nc1ncnc2occ(-c3ccc(NC(=O)Nc4cccc(C(F)(F)F)c4)cc3)c12 | 19 | 11.1 | 46.9 | 4.59 | 33.8 | 2.15 | 26.1 | 7.44 | 52.9 | -0.29 | 9.85 | 4.14 | 3.96 | 3.57 | 4.73 | 6.15 | 2.94 | 1.82 | 5.16 | 2.97 |
| Cn1cc(C=C2C(=O)Nc3cccnc32)c2ccccc21 | 5.28 | 2.47 | 8.3 | 0.08 | 5.16 |  |  | 1.73 | 7.9 | 2.64 | 10.2 | 1.6 | 5.51 | -2.41 | 1.75 | 1.35 | 0.63 | 5.84 | 14.8 | 4.46 |
| CS(=O)(=O)CCNCc1ccc(-c2ccc3ncnc(Nc4ccc(OCc5ccccc5)c(Cl)c4)c3c2)o1 | 3.86 | 1.28 | 5.61 | 0.36 | 2.7 | -1.21 | 1.51 | 1.08 | 2.7 | -0.67 | 0.49 | 0.96 | 1.58 | 2.63 | 0.46 | -0.5 | 1.84 | -1.82 | -0.45 | 3.82 |
| Cc1ccc(NC(=O)c2ccnc(N3CCCC3)c2)cc1-c1ccc(C(=O)NCC2CC2)cc1 | 7.68 | 5.19 | 7.89 | 3.15 | 5.01 | 2.42 | 6.09 | 3.89 | 5.23 | 2.53 | 4.24 | 5.73 | 4.14 | 2.67 | 6.84 | 1.32 | 1.99 | 6.18 | 7.1 | 6.89 |
| COc1cc2c(cc1Nc1nc(N3CCc4ccccc43)c3cc[nH]c3n1)N(C(=O)CN(C)C)CC2 | 1.14 | 0.55 | -1.46 | 0.16 | 0.41 | 0.21 | -1.32 | 0.86 | 0.48 | 1.57 | 0.95 | 0.53 | 1.07 | -0.51 | 2.34 | 1.69 | -0.59 | 2.03 | 0.36 | -1.68 |
| CC1=C(C(=O)Nc2ccc3[nH]ncc3c2)C(c2ccc(F)cc2)NC(=O)N1 (stereo not given) |  | 64.1 | 74.5 | 2.36 | 15.7 | 2.28 | 11.2 | 2.36 | 7.93 | 2.07 | 2.82 | 1.11 | 7.18 | -1.1 | 4.13 | 4.02 | 6.8 | 3.82 | 20.4 | 3.59 |
